Records with an inconclusive call do not appear. Activity calls are given as the source filed them. Unless noted, the call rests on the fitted dose curve; in most records, active means well fitted curve in the direction sought with a large enough effect; inconclusive means small, poorly fitted or top-dose-only effect, or another doubt; inactive means no such curve, though single readings can be large; an effect the other way counts as inactive or inconclusive.
Legend:
[1] = qHTS for Activators of Parkin Expression: LOPAC Validation Assay (NLuc Reporter) (AID 720572)
Procedure, shortened: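 Compound effects on Parkin promoter activity were measured as NanoLuc luminescence after 24 h at 37 C. The neuronal reporter line also carried FLuc, which was read first. LOPAC compounds were tested at 7 concentrations, with normalization to DMSO (0%) and positive control (100%).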

[2] = qHTS for Activators of Parkin Expression: LOPAC Validation Assay (FLuc Reporter) (AID 720573)
Procedure, shortened: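 Readout is FLuc luminescence from neuronal reporter cells (Parkin promoter, FLuc plus NLuc) after 24 h compound exposure in dose response. Values normalized to neutral DMSO and positive-control compounds.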

[3] = molecular target: T1, Hexokinase-4 (Homo sapiens) + Glucokinase regulatory protein (Homo sapiens) (UniProt P35557+Q14397); experiment: qHTS assay for inhibitors of recombinant human GCK-GKRP interaction: ADP-Glo assay (AID 743206);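 further: plate controls were DMSO plus enzyme for no effect and no enzyme for full effect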
Procedure, shortened: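 Pin-transferred compounds meet a 15 nM GST-GCK/15 nM FLAG-GKRP/2 uM S6P mix (dispense concentrations). ATP is then added to 0.4 mM final with 5 mM glucose, and the reaction runs 60 min at room temperature. ADP is quantified luminescently.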

[4] = molecular target: T1, Hexokinase-4 (Homo sapiens) + Glucokinase regulatory protein (Homo sapiens); experiment: qHTS assay for inhibitors of recombinant human GCK-GKRP interaction: HTRF assay (AID 743207);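 further: 0% = DMSO with GCK present and -100% = DMSO wells lacking GCK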
Procedure, shortened: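 Titration screening format: recombinant GST-GCK and FLAG-GKRP at 5 nM, S6P at 2 uM, labelled anti-tag antibodies, 60 min at RT, dual-wavelength HTRF readout.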

[5] = molecular target: Atrial natriuretic peptide receptor 1 (Homo sapiens) (UniProt P16066); experiment: Natriuretic polypeptide receptor (hNpr1) antagonism - Pilot screen (AID 1347049; calls by dose curve;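 further: HEK293 cells with hNpr1 and GloSensor cGMP luciferase stimulated by 0.1 nM hNppA; agonist-evoked cGMP luminescence read 20 min after hNppA addition; series mostly up to about 58 µM; on the % scale 0 is the no-effect control and ±100 the full control effect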)
Procedure, shortened: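 Receptor antagonism read as cGMP-dependent luminescence in hNpr1/pGS-40F HEK293 cells: pre-read after 30 min compound exposure, post-read 20 min after hNppA agonist at 0.1 nM final, all at room temperature, protected from light; A-71915 titration as control.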

[6] = molecular target: Atrial natriuretic peptide receptor 2 (Homo sapiens) (UniProt P20594); experiment: Natriuretic polypeptide receptor (hNpr2) antagonism - Pilot subtype selectivity assay (AID 1347050; calls by dose curve; further: on the % scale 0 is the no-effect control and ±100 the full control effect)
Procedure, shortened: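 Antagonist mode: compounds (LOPAC1280, seven 1:5 dilutions) added 30 min before 1 nM hNppC stimulation of hNpr2-HEK293 cGMP-sensor cells; luminescence read before and 20 min after agonist at ambient temperature.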

[7] = NS1 protein of Zika virus - qHTS assay to identify small molecule inhibitors in human HEK 293 cells (AID 1347053);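 further: series mostly up to about 46 µM; plate controls were infected untreated cells for no effect and uninfected cells for full effect; nearly all actives have a fitted effect of over 55% in size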
Procedure, shortened: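 Read-out is a two-antibody TR-FRET for ZIKV NS1, normalized between uninfected cells and infected cells. Compound added 1 h before MR766 infection at MOI 0.5; human HEK 293 cells incubated 24 h, 37 C.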

[8] = molecular target: T2, Tyrosine-protein phosphatase non-receptor type substrate 1 (Homo sapiens) + Leukocyte surface antigen CD47 (Homo sapiens) (UniProt P78324+Q08722); experiment: CD47-SIRPalpha protein protein interaction - LANCE assay qHTS validation (AID 1347057; active means well fitted curve in the direction sought with a large enough effect in the signal ratio, with a control signal flat, not every such curve was filed as active; the % refers to the signal ratio; further: series mostly up to about 38 µM; 0% is about no effect)
Procedure, shortened: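 Inhibition of soluble CD47/SIRPalpha ectodomain association by titrated compounds, measured as 665/615 nm time-resolved FRET ratio after sequential 30 min room-temperature incubations.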

[9] = molecular target: T2, Tyrosine-protein phosphatase non-receptor type substrate 1 (Homo sapiens) + Leukocyte surface antigen CD47 (Homo sapiens); experiment: CD47-SIRPalpha protein protein interaction - Alpha assay qHTS validation (AID 1347059);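 further: bead proximity luminescence from CD47 binding SIRPalpha after compound preincubation with SIRPalpha; on the % scale 0 is the no-effect control and ±100 the full control effect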
Procedure, shortened: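 AlphaScreen signal between CD47-His (12.5 nM) and biotin-SIRPalpha (25 nM) soluble extracellular domains, bead-captured via Ni-NTA and streptavidin. Compounds, in 7-point titrations, met SIRPalpha 30 min before CD47; PBS pH 7.4 with 0.05% IGEPAL.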

[10] = molecular target: Parathyroid hormone/parathyroid hormone-related peptide receptor (Homo sapiens) (UniProt Q03431); experiment: qHTS for PTHR1 Agonists: Optimization Screen against the NCGC LOPAC library (AID 1347079);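 further: GloSensor cAMP luminescence in HEK-293 GP2 cells expressing human PTHR1 with IBMX; 0% is about no effect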
Procedure, shortened: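 Signal increase flags agonism. GP2 cells, derived from HEK-293, express human PTHR1 and a GloSensor cAMP construct.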

[11] = system: Zika virus NS2B-NS3 protease (unlinked); experiment: Optimization of GU AMC qHTS for Zika virus inhibitors: Unlinked NS2B-NS3 protease assay (AID 1347151); further: potency means the concentration at half of the fitted maximal effect; nearly all actives have a fitted effect of over 80% in size
Procedure, shortened: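 In this qHTS, compounds acted on 25 nM unlinked Zika NS2B–NS3 in pH 8.0 Tris/Tween buffer. Cleavage of an AMC peptide ran 15 min at room temperature, to about 20% conversion.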

[12] = molecular target: Lysine-specific demethylase 5B (Homo sapiens) (UniProt Q9UGL1); experiment: Optimization screen for KDM5B Histone Demethylases FDH coupled qHTS against the LOPAC library (AID 1347166); further: 0% is about no effect
Procedure, shortened: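 KDM5BDeltaAP (200nM final) in 50mM HEPES pH 7.5, 0.01% Tween-20 was preincubated with compound for 10 min at room temperature. A substrate mix of 12.5uM H3K4Me3, 25uM a-ketoglutarate, ascorbate, Fe2+, NAD+ and formaldehyde dehydrogenase was then added. NADH fluorescence (340/450 nm) was read initially and after 30 min.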

[13] = qHTS to identify inhibitors of the type 1 interferon - major histocompatibility complex class I in skeletal muscle: primary screen against the NCATS LOPAC collection (AID 1347405);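 further: human myoblasts with HiBiT tag on endogenous HLA-B stimulated by IFN-beta; lytic HiBiT luminescence reporting HLA-B protein level; on the % scale 0 is the no-effect control and ±100 the full control effect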
Procedure, shortened: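 HLA-B HiBiT myoblasts, IFN-b 4 ng/ml, dexamethasone-free medium; compounds 7-pt 1:4.3 titration, top 46 uM final; 24 h at 37 C; Nano-Glo HiBiT lytic reagent, 10 min RT, luminescence.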

[14] = Validation qHTS assay for inhibitors of Activation Induced Cytidine Deaminase (AID): UDG Counterscreen signal (AID 1347427); further: 0% is about no effect
Procedure, shortened: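 Fluorescence at 560 nm excitation, 665 nm emission reports UDG signal after 250 mM NaOH (2x) addition and 30 min. Enzymes (AID 1 uM, UDG 2 U/mL, at 4/3x) preincubated 10 min with compound, then 4 h with 4x 250 nM DJC20/DJC23 substrate at room temperature.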

[15] = molecular target: Single-stranded DNA cytosine deaminase (Homo sapiens) (UniProt Q9GZX7); experiment: Validation qHTS assay for inhibitors of Activation Induced Cytidine Deaminase (AID): AID signal (AID 1347429); further: on the % scale 0 is the no-effect control and ±100 the full control effect
Procedure, shortened: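 AID+UDG coupled FRET deamination; cpds up to 114 uM final; DJC20/DJC23 substrate, 4 hr RT; NaOH stop, 30 min RT; read Ex 540/Em 590.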

[16] = Primary qHTS for inhibitors of La Crosse Virus (LACV) - induced cell death in SH-SY5Y cells (AID 1508616);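 further: top concentration of the series differs between compounds; 0% = infected DMSO wells and 100% = uninfected DMSO wells; higher means more rescue of cells from virus-induced death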
Procedure, shortened: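 Cytopathicity rescue screen: compounds pinned onto SH-SY5Y cells, which are then infected with LACV (MOI 0.01) and held 6 days at 37C. Percent activity is scaled between infected DMSO control and uninfected DMSO control.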

[17] = Primary qHTS for small molecule stabilizers of the endoplasmic reticulum resident proteome: Secreted ER Calcium Modulated Protein (SERCaMP) assay (AID 1508630); further: on the % scale 0 is the no-effect control and ±100 the full control effect
Procedure, shortened: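 The SH-SY5Y reporter protocol was run at 3 concentrations up to 38.3 uM (primary) or 11 concentrations (follow-up): 16 h compound, 100 nM thapsigargin for 4 h, then extracellular luciferase luminescence.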

Papain (Carica papaya) = Papain (Carica papaya) (UniProt P00784); experiment: Primary qHTS assay for inhibitors of the protease papain (AID 1645873)
[18] = Primary qHTS for inhibitors of nuclear receptor binding SET domain protein 2 (NSD2) in an isogenic RCH-ACV NSD2 p.E1099K mutant (9B) (AID 1645876); further: on the % scale 0 is the no-effect control and ±100 the full control effect; nearly all actives have a fitted effect of over 70% in size
[19] = molecular target: Metallo-beta-lactamase type 2 (Klebsiella pneumoniae) (UniProt C7C422); experiment: qHTS to identify inhibitors of the New Delhi Metallo-beta-lactamase (NDM): assay validation screen against the NCATS LOPAC Collection (AID 1794843)
Procedure, shortened: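 Absorbance at 485 nm from nitrocefin turnover (50 uM solution added), read at plateau, gives the read-out. Compounds in DMSO were incubated first with 2 nM final NDM-1 in pH 7.0 HEPES buffer containing 1 uM ZnSO4 and 0.01% Tween20.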

[20] = molecular target: Glutathione peroxidase 1 (Homo sapiens) (UniProt P07203); experiment: Primary qHTS Assay for Inhibitors of Recombinant Selenoprotein Glutathione Peroxidase 1 (GPX1) (AID 1845191); further: nearly all actives have a fitted effect of over 65% in size
Procedure, shortened: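 NADPH consumption tracked by fluorescence at 340/450 nm between t=0 and t=15 min, room temperature. Final mix: 10 nM GPX1, 100 nM glutathione reductase, 1 mM GSH, 0.5 mM NADPH, 0.5 mM cumene hydroperoxide, 0.01% BSA; 30 min compound–enzyme preincubation.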

[21] = molecular target: Phospholipid hydroperoxide glutathione peroxidase GPX4 (Homo sapiens) (UniProt P36969); experiment: Primary qHTS Assay for Inhibitors of Recombinant Selenoprotein Glutathione Peroxidase 4 (GPX4) (AID 1845192); settings: outcome: dose series up to 50 µM unless noted; further: series mostly up to about 50 µM; on the % scale 0 is the no-effect control and ±100 the full control effect; nearly all actives have a fitted effect of over 65% in size
Procedure, shortened: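 NADPH consumption followed by fluorescence at 340/450 nm, t=0 and after 15 min at room temperature. Reaction started with cumene hydroperoxide (0.5 mM final) after 30 min compound–GPX4 preincubation; final 200 nM GPX4, 100 nM GR, 1 mM GSH, 0.5 mM NADPH.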

[22] = qHTS drug screen for cell cycle checkpoint inhibitors in PARPi-resistant BRCA-mutant ovarian cancer cell lines. (AID 1963452; calls by dose curve); settings: PEO1/OlaR viability, CellTiter-Glo luminescence, 96 h, stronger effect = lower value
Procedure, shortened: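 PEO1, PEO4 and PEO1/OlaR ovarian cancer cells, 600 per well, exposed 96 h at 37C to a dilution series. Viability read by CellTiter-Glo luminescence, normalized to DMSO and empty wells; activity summarized as Z-AUC.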

Sequence of Glutathione peroxidase 1 (Homo sapiens) (P07203 whole entry, looked up): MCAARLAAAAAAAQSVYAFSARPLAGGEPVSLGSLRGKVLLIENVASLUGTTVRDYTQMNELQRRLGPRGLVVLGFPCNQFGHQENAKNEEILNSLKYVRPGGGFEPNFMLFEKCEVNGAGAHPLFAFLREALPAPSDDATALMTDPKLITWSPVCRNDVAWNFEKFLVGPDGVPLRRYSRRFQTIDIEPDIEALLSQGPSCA
T1 sequence (P35557 whole entry, looked up): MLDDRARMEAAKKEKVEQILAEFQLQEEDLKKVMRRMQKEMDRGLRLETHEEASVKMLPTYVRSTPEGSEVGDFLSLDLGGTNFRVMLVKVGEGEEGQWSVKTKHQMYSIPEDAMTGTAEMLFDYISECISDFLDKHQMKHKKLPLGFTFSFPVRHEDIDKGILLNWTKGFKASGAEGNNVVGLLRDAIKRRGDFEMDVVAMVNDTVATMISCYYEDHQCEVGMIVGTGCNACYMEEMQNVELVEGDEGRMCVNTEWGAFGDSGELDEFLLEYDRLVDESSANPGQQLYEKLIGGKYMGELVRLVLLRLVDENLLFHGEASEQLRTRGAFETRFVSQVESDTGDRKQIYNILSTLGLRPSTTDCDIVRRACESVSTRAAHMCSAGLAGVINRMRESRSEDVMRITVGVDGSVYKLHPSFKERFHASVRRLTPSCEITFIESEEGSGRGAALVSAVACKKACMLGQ
T1 sequence (Q14397 whole entry, looked up): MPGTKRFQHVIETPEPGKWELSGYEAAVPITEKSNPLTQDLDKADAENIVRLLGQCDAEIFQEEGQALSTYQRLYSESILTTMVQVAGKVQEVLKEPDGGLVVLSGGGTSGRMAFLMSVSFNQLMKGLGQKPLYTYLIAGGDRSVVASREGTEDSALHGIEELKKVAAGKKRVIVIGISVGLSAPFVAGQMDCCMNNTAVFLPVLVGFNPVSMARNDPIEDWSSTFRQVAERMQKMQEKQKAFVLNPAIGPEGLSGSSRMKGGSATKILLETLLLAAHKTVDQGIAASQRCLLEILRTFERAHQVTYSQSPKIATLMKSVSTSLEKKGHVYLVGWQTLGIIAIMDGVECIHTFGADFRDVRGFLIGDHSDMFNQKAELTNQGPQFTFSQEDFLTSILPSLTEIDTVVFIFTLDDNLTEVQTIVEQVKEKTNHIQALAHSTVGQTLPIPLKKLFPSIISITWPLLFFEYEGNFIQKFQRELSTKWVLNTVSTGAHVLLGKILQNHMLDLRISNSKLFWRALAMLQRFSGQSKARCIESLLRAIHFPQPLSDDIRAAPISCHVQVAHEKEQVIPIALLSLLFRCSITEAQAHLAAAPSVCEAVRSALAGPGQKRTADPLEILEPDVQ
T2 sequence (P78324 whole entry, looked up, the tested form may be a part): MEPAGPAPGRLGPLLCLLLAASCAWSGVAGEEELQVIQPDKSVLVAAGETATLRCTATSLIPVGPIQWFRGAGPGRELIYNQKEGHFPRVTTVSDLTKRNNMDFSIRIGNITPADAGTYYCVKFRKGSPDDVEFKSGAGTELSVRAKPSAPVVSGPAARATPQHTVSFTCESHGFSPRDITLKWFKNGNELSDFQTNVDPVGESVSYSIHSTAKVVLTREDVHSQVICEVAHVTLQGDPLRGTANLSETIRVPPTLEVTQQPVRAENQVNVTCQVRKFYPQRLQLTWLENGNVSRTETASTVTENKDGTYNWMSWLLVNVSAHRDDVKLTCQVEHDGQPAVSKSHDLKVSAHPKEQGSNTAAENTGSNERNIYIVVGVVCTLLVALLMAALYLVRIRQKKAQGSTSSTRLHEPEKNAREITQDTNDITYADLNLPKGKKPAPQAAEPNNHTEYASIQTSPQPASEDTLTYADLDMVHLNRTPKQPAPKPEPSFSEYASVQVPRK
T2 sequence (Q08722 whole entry, looked up, the tested form may be a part): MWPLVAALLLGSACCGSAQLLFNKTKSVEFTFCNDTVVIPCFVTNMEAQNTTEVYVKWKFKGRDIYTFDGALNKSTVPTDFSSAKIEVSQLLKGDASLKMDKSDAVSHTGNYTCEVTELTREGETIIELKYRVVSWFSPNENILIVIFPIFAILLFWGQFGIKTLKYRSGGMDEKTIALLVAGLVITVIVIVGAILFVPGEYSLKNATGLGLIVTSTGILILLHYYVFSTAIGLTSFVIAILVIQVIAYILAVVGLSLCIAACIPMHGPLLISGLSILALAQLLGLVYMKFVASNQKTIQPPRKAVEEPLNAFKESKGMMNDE
Sequence of Parathyroid hormone/parathyroid hormone-related peptide receptor (Homo sapiens) (Q03431 whole entry, looked up): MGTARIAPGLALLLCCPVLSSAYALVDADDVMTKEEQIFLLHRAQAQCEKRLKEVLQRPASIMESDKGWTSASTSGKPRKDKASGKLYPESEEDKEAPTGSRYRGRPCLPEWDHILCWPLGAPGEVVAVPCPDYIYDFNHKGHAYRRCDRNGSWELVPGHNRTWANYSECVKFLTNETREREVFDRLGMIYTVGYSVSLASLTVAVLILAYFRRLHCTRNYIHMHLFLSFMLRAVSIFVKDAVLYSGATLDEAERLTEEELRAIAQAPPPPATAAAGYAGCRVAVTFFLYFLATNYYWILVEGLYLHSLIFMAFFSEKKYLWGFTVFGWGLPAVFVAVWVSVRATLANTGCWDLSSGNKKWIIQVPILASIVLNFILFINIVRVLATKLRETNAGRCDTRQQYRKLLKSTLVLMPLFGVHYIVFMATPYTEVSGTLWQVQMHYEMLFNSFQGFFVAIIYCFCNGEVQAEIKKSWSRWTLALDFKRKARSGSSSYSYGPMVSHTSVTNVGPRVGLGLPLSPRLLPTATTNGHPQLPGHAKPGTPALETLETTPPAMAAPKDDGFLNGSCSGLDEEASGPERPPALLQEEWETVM
Sequence of Phospholipid hydroperoxide glutathione peroxidase GPX4 (Homo sapiens) (P36969 whole entry, looked up): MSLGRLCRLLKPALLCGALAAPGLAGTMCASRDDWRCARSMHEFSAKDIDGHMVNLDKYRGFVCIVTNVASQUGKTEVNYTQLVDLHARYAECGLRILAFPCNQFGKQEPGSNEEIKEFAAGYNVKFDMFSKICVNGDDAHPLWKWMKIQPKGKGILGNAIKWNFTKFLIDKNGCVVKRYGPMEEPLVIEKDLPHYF
Sequence of Metallo-beta-lactamase type 2 (Klebsiella pneumoniae) (C7C422 whole entry, looked up): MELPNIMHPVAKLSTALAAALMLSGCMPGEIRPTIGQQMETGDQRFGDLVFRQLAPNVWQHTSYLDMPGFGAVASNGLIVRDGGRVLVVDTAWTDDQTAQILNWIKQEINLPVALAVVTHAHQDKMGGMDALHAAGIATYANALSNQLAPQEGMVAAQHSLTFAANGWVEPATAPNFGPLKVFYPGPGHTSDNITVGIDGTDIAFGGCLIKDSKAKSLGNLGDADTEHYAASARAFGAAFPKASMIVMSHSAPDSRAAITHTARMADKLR
Sequence of Papain (Carica papaya) (P00784 whole entry, looked up, the tested form may be a part): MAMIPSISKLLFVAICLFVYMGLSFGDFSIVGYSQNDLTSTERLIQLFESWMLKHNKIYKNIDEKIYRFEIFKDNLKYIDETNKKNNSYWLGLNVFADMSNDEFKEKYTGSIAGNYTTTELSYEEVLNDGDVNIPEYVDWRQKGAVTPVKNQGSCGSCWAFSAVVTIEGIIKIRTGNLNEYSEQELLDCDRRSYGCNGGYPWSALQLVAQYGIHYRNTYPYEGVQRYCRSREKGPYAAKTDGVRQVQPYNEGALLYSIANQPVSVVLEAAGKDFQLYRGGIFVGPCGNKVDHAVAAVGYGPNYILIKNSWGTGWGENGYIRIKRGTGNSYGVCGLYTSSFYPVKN
Sequence of Atrial natriuretic peptide receptor 2 (Homo sapiens) (P20594 whole entry, looked up): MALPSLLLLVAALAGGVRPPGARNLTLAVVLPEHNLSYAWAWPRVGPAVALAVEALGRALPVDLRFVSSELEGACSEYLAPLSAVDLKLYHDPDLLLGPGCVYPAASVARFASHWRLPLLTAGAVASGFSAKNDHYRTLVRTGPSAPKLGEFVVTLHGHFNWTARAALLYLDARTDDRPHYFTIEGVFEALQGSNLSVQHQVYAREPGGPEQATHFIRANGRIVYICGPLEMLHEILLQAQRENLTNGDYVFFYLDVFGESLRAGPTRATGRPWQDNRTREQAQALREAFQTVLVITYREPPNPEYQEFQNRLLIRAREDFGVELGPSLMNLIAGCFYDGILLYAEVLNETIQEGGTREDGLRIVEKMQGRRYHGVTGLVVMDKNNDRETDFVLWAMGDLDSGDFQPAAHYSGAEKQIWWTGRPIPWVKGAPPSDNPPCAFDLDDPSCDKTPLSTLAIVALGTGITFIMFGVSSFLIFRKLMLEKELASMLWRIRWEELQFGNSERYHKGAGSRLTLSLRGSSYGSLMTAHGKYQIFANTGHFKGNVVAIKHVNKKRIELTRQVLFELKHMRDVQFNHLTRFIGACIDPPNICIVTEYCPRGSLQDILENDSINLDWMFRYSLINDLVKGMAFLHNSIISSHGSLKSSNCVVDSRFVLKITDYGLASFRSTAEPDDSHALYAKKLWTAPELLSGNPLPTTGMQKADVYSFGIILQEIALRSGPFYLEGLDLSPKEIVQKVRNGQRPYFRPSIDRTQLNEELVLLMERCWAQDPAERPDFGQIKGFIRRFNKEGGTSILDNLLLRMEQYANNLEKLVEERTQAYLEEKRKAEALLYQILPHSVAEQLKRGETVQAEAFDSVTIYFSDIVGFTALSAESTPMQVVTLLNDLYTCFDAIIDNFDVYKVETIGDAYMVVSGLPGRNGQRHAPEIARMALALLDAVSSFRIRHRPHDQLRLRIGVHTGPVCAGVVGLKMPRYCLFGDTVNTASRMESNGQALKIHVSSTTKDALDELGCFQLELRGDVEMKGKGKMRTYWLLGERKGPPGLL
Sequence of Single-stranded DNA cytosine deaminase (Homo sapiens) (Q9GZX7 whole entry, looked up): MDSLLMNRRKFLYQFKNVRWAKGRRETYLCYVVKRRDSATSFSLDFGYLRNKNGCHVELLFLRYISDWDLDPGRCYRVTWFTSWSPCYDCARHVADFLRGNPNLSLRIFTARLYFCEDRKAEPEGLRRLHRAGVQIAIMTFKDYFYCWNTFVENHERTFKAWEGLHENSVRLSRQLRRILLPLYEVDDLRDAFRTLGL

CCc1ccc(/C=C2/SC(=S)NC2=O)cc1
inactive: outcome [1] | Potency [2] | outcome [3] | outcome [4] | Potency [5] | Potency [6] | outcome [7] | outcome [8] | Potency [9] | outcome [10] | outcome [12] | Potency [13] | outcome [14] | Potency [15] | outcome [16] | Potency [17] | Potency (Papain (Carica papaya)) | Potency [18] | Potency [19] | Potency [20] | Potency [21] | Z-AUC [22] 0.0868
active: Potency [11] 23.8 µM
0.763: Z-AUC ([22]; measured here: PEO4 Z-AUC)
0.677: Z-AUC ([22]; measured here: PEO1 parental Z-AUC)

Reference: PubChem BioAssay (NCATS)
